Among all 300,000 compounds or so, about 2,500 (0.83%) were called active. The sample as a whole holds a higher share of actives than the screen did. Unmarked numbers belong to inactive results.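 The calls were made as follows: active = inhibition above the mean of all tested compounds plus 3 SD, set per screening campaign (cut at about 24% in these data); inactive = the rest.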

The test concerns tRNA 2'-phosphotransferase TPT1 (Candida albicans SC5314). Nature of the test: Candida albicans TPT1 enzyme inhibitors, primary screen, biochemical, fluorescence polarization (AID 1962).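 Also: plate controls were DMSO alone for no effect and ferristatin control at 100 nM for full effect.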 The note with it: recombinant caTPT1, FP RNA substrate dephosphorylation; at 5 µM; active compounds read high.
For `Cc1cc(C)c(S(=O)(=O)N2C=CC(C(F)(F)F)=NCC2)c(C)c1`, the inhibition is -0.62%.

As to `Cc1cccc2cc3c(N)c(C(=O)N4CCCc5ccccc54)sc3nc12`, the inhibition was 45.2% (active).

Take `COc1ccc(-c2nn(-c3ccccc3)cc2/C=C2/SC(=S)N(CCCC(=O)O)C2=O)c(C)c1`: the inhibition is 1.54%. For `N#C/C(=C(/O)COc1cccc2ccccc12)c1nc2ccccc2[nH]1`, the inhibition is 14.7%. Regarding `Cc1[nH]c(C)c(S(=O)(=O)N2CCN(c3cccc(C(F)(F)F)c3)CC2)c1C(=O)N1CCCCC1`, the inhibition is -0.13%. In the case of `COc1ccc(Nc2ccc([N+](=O)[O-])cn2)cn1` it was -14.7%; in that of `Cc1c(-c2ccccc2)cn2c1-c1ccc(C)n1CC2`, 49% (active); in that of `CC(=O)Oc1ccc(N(C(C)=O)S(=O)(=O)c2ccc3ccccc3c2)cc1Br`, -2.05%. For `Cc1ccc(C(=O)N2CCN(C(=O)N3CCOCC3)CC2)cc1`, the inhibition was -1.08%. In the case of `CCN(CC)P(=O)(Nc1ccc(SC(F)F)cc1)c1ccc(N(C)C)cc1NC(=O)c1ccco1` (centres undefined) it was -3.15%; in that of `COc1ccc(/C=C(\NC(=O)c2ccccc2)C(=O)NCCN2CCOCC2)cc1OC`, -0.34%; in that of `CC(NC(=S)Nc1ccccc1)C(c1cccs1)N1CCOCC1` (centres undefined), -0.68%. The result for `CN(C)CCCn1c(N)c(C#N)c2nc(C#N)c(C#N)nc21` reads 75.1% (active); that for `O=C(O)c1ccc(/C=C2\SC(=S)N(NC(=O)c3ccc(Br)cc3)C2=O)cc1`, 5.29%; that for `CS(=O)(=O)C1=NN2C(=N)/C(=C\c3ccc(OCCOc4ccccc4)cc3)C(=O)N=C2S1`, 2.39%.

Consider `C/C(=N\Nc1nc(N2CCOCC2)nc(N2CCOCC2)n1)c1ccc([N+](=O)[O-])cc1`, for which the inhibition is 0.13%. In the case of `COc1ccc(/C=N/NC(=O)c2cc(-c3cccc(C)c3)nc3ccccc23)cc1O` it was -4.75%; in that of `O=C(N1CCOCC1)N1CCOCC1`, -4.04%.

Turning to `CSc1nc(N(C)NC(=O)c2cccc(C)c2)c2ccccc2n1`, the inhibition was -0.9%. For the molecule `Nc1nonc1-n1nnc(C(=O)N/N=C/c2cc(Br)ccc2O)c1CSC1=NCCS1`, the inhibition is 24.7% (active). As to `NS(=O)(=O)c1ccc(-c2ccc(/C=C3\SC(=O)NC3=O)o2)cc1`, the inhibition was 0.01%. `CCOC(=O)c1c(NC(=S)NC)sc2c1CCCC2`: the inhibition is -1.5%.

Regarding `CN=C(c1ccccc1)c1c(C)cccc1C`, the inhibition was -0.46%. On to `O=c1oc2ccccc2c(CNc2ccccc2)c1[N+](=O)[O-]`, for which the inhibition was -2.94%.

What is called inhibition is the relative decrease from the control value, in per cent.

These data come from PubChem BioAssay AID1962 (The Scripps Research Institute Molecular Screening Center, 2009).
